# Screening data from PubChem.
# Sm TGR block: blocks Schistosoma mansoni thioredoxin glutathione reductase; purified TGR, DTNB reduction, TNB absorbance 405 nm; Potency, µM (highest dose often 114 µM), for the others: at the highest dose activity change, negative = inhibition, usual class: inhibitors; 3% of 360,000 active; AID 485364; active = well fitted inhibition curve with a large enough effect; inconclusive = small, poorly fitted or top-dose-only effect; inactive = no such curve, though single readings can be large or run the other way; note: potency is the fitted concentration of half-maximal effect; % is set by controls: 0 for no effect and ±100 for the full control effect; nearly all actives have a fitted effect of over 60% in size
#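 First, TGR (20 nM dispensed) and NADPH were mixed with compound. Second, a 15 min room-temperature incubation followed. Third, further NADPH and then DTNB were added to start the reaction. Finally, TNB absorbance was monitored kinetically.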
# Cycloheximide cs: counter-screen for Shiga toxin inhibitors: cycloheximide protein synthesis inhibition. 12% of 300,000 active. AID 2314. max response, %. cell reporter, cycloheximide protein synthesis inhibition counterscreen; in the data active = max response mostly above about 13%, no sharp cut-off; inactive = mostly below about 14%; note: read at 38.3 µM for the half of the compounds with a filed dose; 0% is about no effect
# Shiga inhibitor: blocks Shiga toxin action in Vero cells. AID 2315. inhibition, % at 38.7 µM. Vero cells, Shiga toxin protein synthesis inhibition reporter. 9.2% of 290,000 active; in the data active = inhibition mostly above about 28%, no sharp cut-off; inactive = mostly below about 43%; note: 0% is about no effect
# FMDV antiviral: antivirals against foot and mouth disease virus; FMDV antiviral cell-based qHTS; Potency, µM (series often up to 57.9 µM), inactives show top-dose activity change, negative = inhibition, most hits filed as inhibitors; 1.2% of 410,000 active; AID 1159524; calls by dose curve; tested in HEK293T cells; note: read-out not given here; potency is the fitted concentration of half-maximal effect; % is set by controls: 0 for no effect and ±100 for the full control effect; nearly all actives have a fitted effect of over 45% in size
# * = called active by the depositor; ? = inconclusive; . = no result shown; + = active, no number; [ ] = remark or other dose. Only some compounds are listed: those with a hit (about 12% of all), similar ones and a draw of the others.
SMILES,Sm TGR block,Cycloheximide cs,Shiga inhibitor,FMDV antiviral
NS(=O)(=O)c1ccc(N/C=C\C(=O)c2ccncc2)cc1,4%,8,26,5%
COc1ccc(-c2nc3c4ccccc4n(CC(=O)Nc4cc(F)ccc4F)c(=O)n3n2)cc1,8%,.,.,1%
COc1ccc(CN=C(C#N)C2=C(O)c3ccccc3C2=O)cc1,8%,12,14,17%
CC(C)c1ccc(NC(=O)c2ccc(Br)o2)cc1,-1%,40*,50*,-18%
COc1ccc2occ(C(=O)c3ccc(N)cc3)c2c1,0%,39*,71*,10%
O=C(NCC1Cc2cccc(-c3cccnc3)c2O1)c1cc(-c2ccccc2)n[nH]1 (stereo not given),.,.,.,-13%
O=C(c1ccncc1)c1ccc(Br)cc1,3%,-3,13,-10%
Fc1cc(Br)ccc1Nc1c2c(nc3nc(-c4cccs4)nn13)CCCC2,-4%,.,.,?
CCCC(=O)Nc1cccc(-c2cn3cccnc3n2)c1,-1%,23*,37,8%
Cc1cc(=O)oc2c(N)c(O)ccc12,1%,17,38*,4%
Cc1ccc(NC(=O)Cn2c(=O)ccc3cc(S(=O)(=O)N4CCC(C)CC4)ccc32)cc1Cl,2%,.,.,-11%
COc1ccc(NC(=O)CSc2nccn2Cc2ccccc2)c(OC)c1,-4%,12,17,18%
S=c1[nH]cnc2sc(-c3ccccc3)cc12,-6%,31*,77*,0%
OCCCn1c(-c2ccccc2)nc(=S)c2c1CCCC2,?,-4,-2,-9%
Cc1cc(C(=O)N/N=C/c2ccc(OCc3ccccc3)cc2)c(C)o1,1%,22*,56,19%
CN(CC(=O)Nc1cccc(F)c1)C(=O)c1cc(-c2ccco2)nc2ccccc12,7.9µM*,.,.,-22%
COCCC(=O)Nc1ccc2c(c1)CN(C(=O)CSC)CC2,-20%,7,31,-8%
FC(F)(F)c1ccc(C2NCCc3sccc32)cc1 (stereo not given),.,45*,34,33%
CCCCSc1nnc2c(n1)OC(c1ccc(Br)s1)N(C(C)=O)c1ccccc1-2 (stereo not given),5%,.,.,-23%
O=C(Nc1cccc2ccccc12)/C(Cl)=C/c1ccccc1,2%,42*,82*,8%
CC(C)CCCC(C)CCCC(C)CCCC(C)C(=O)O (stereo not given),.,-3,21,.
COc1cccc(CN(C)C(=O)c2cc(-c3ccc(OC)c(OC)c3)nc3ccccc23)c1,0%,-2,-18,-27%
Cc1ccc(/C=c2\s/c(=C(/C#N)C(=O)N3CCCC3)n(Cc3ccco3)c2=O)s1,5µM*,9,21,2%
O=C(NCCOc1ccccc1)c1ccccc1Cl,0%,43*,55*,5%
N#CC(C#N)=C(N)/C(C#N)=C/c1ccc2[nH]ccc2c1,.,.,.,5%[97.4 µM]
SMILES,Sm TGR block,Cycloheximide cs,Shiga inhibitor,FMDV antiviral
CCC(=O)N(CC)c1nc(-c2ccc(OC)cc2)cs1,6%,61*,84*,?
CC1=CC(=Nc2c(C)n(C)n(-c3ccccc3)c2=O)C=C(C)C1=O,50µM*,5,-7,?
CCOC(=O)c1ccc(Nc2cnc3ccccc3n2)cc1,6%,47*,78*,27%
COc1ccccc1NC(=O)Cn1nc2c3cc(F)ccc3n(Cc3cccc(C)c3)cc-2c1=O,-2%,.,.,-10%
CCOC(=O)C(C)n1nc(C)c2sc3ccccc3c2c1=O (stereo not given),40µM*,3,1,1%
O=C(Cn1ccc2cc(S(=O)(=O)N3CCCCCC3)ccc21)NCc1cccc(Cl)c1,4%,.,.,15%
O=S(Cc1ccc(Br)cc1)Cc1nnc(SCc2ccc(Br)cc2)n1-c1ccccc1 (stereo not given),3%,-5,-12,16µM*
CN(C(=O)COC(=O)c1ccccc1C(=O)N(C)c1ccccc1)c1ccccc1,1%,4,25,7%
CN(C(=O)c1ccc2c(Cl)c3c(nc2c1)CCC3)c1ccccc1F,-1%,.,.,30%
Cc1cccc(OCCOCCn2c(-c3ccc(Cl)cc3)nc3ccccc3c2=O)c1C,2%,.,.,6%
CCC(C)C(=O)Nc1nccs1 (stereo not given),5%,16*,37,-18%
O=C(Nc1nc2ccsc2c(=O)s1)c1ccco1,-6%,27*,97*,60%
Cc1ccc2c(c1)cc(CN(Cc1ccco1)C(=O)COc1ccccc1)c1nnnn12,-16%,26*,65*,?
CCS(=O)(=O)n1nc(-c2ccco2)nc1SC,?,7,42,0%
Cc1ccc(C(CCN(Cc2ccccc2)C(=O)c2ccco2)c2ccco2)cc1 (stereo not given),20µM*,14,-53,-3%
